# From PubChem BioAssay (NCI)
# The panel holds about 79,000 compounds, 15% with a hit somewhere; the sample as a whole holds those more often. The source made the active and inactive calls. Rule as the data show it: active = growth inhibition above about 70%; inactive = the rest.
# Assay: NCI Yeast Anticancer Drug Screen. Data for the wt1 strain (AID 149);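 also: 0% = growth of vehicle-treated wt1 cultures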
# Settings: S. cerevisiae wt1 strain (SPY 50644) growth inhibition; at 1.2 µM; hits give high values
# How it was run: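 Using yeast strain wt1, compound-induced growth inhibition was determined against vehicle-treated cultures.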
row,SMILES,growth inhibition
1,COc1ccc(/C=C2\CCc3ccccc3C2=O)cc1OC,-13% (inactive)
2,CN(NC(=O)/C(=C/C=C/c1ccccc1)NC(=O)c1ccccc1)C1=C(Cl)C(=O)[N+](c2ccccc2)=CC1,0% (inactive)
3,CCCCOc1ccc(Nc2c3ccccc3nc3ccccc23)cc1,-12% (inactive)
4,Cc1c2ccncc2c(C)c2c1oc1ccccc12,1% (inactive)
5,CCCC#CCOC(=O)c1cc([N+](=O)[O-])cc([N+](=O)[O-])c1,-4% (inactive)
6,COC1=C(N=[N+]=[N-])C(=O)c2ncccc2C1=O,3% (inactive)
7,CCN(CC)c1ccc(N=Nc2cc(S(=O)(=O)O)ccc2O)c(O)c1,8% (inactive)
8,O=C1C(C(O)(C(F)(F)F)C(F)(F)F)CCC1C(O)(C(F)(F)F)C(F)(F)F (stereo unspecified),3% (inactive)
9,CN(C)CCNC(=O)c1cccc2nc3c(ccc4ccccc43)nc12,-3% (inactive)
10,CC1=Cc2ccc(C)cc2C(=O)C1=O,-10% (inactive)
11,C=Cc1c(C)c(O)cc2c1-c1ccc(O)c(C)c1CC2,-8% (inactive)
12,C[n+]1c(-c2ccc(NC(=O)c3ccc(C(=O)Nc4ccc(-c5cn6ccccc6[n+]5C)cc4)cc3)cc2)cn2ccccc21,5% (inactive)
13,CNC(=O)OCc1c(COC(=O)NC)c(C)n(-c2ccc(Cl)c(Cl)c2)c1C,-51% (inactive)

# Same assay, conditions: S. cerevisiae wt1 strain (SPY 50644) growth inhibition; at 3.7 µM; hits give high values
row,SMILES,growth inhibition
1,COc1ccc(/C=C2\CCc3ccccc3C2=O)cc1OC,-2% (inactive)
2,CN(NC(=O)/C(=C/C=C/c1ccccc1)NC(=O)c1ccccc1)C1=C(Cl)C(=O)[N+](c2ccccc2)=CC1,2% (inactive)
3,CCCCOc1ccc(Nc2c3ccccc3nc3ccccc23)cc1,-24% (inactive)
4,Cc1c2ccncc2c(C)c2c1oc1ccccc12,2% (inactive)
5,CCCC#CCOC(=O)c1cc([N+](=O)[O-])cc([N+](=O)[O-])c1,22% (inactive)
6,COC1=C(N=[N+]=[N-])C(=O)c2ncccc2C1=O,6% (inactive)
7,CCN(CC)c1ccc(N=Nc2cc(S(=O)(=O)O)ccc2O)c(O)c1,15% (inactive)
8,O=C1C(C(O)(C(F)(F)F)C(F)(F)F)CCC1C(O)(C(F)(F)F)C(F)(F)F (stereo unspecified),6% (inactive)
9,CN(C)CCNC(=O)c1cccc2nc3c(ccc4ccccc43)nc12,-2% (inactive)
10,CC1=Cc2ccc(C)cc2C(=O)C1=O,8% (inactive)
11,C=Cc1c(C)c(O)cc2c1-c1ccc(O)c(C)c1CC2,-4% (inactive)
12,C[n+]1c(-c2ccc(NC(=O)c3ccc(C(=O)Nc4ccc(-c5cn6ccccc6[n+]5C)cc4)cc3)cc2)cn2ccccc21,3% (inactive)
13,CNC(=O)OCc1c(COC(=O)NC)c(C)n(-c2ccc(Cl)c(Cl)c2)c1C,-53% (inactive)
